# Experimental data published in article PMC7862700, “An all-to-all approach to the identification of sequence-specific readers for epigenetic DNA modifications on cytosine”.
# How the values were obtained:
# Assay in all cases: DAPPL (digital affinity profiling via proximity ligation, sequencing); 10 mM Tris-HCl pH 7.5, 50 mM NaCl, 1 mM DTT, 4% glycerol, room temperature, 30 min; GST-TFs on glutathione beads, 16-mer random dsDNA library, 0.1% formaldehyde crosslink after washing; high values mean tight binding
# FLI1 = biological target: T1, FLI1 (Homo sapiens, UniProt Q01543 1-452); conditions: protein: recombinant; tags: N-terminal GST; dsDNA, one strand shown
# T1 sequence: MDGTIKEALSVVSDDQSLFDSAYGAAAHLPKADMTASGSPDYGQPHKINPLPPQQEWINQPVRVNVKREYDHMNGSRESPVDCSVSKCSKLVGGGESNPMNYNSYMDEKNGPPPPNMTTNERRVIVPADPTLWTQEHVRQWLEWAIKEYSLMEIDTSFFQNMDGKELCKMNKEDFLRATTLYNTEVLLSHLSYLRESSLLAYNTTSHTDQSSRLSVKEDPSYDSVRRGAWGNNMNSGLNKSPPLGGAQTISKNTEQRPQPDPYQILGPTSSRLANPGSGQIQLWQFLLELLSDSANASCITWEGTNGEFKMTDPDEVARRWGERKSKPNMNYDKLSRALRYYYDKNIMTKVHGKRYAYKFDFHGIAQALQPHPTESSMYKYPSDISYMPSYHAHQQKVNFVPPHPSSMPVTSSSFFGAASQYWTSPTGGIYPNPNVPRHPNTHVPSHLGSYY
# Outline: (§1)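 Sequencing on an Illumina NextSeq500 followed washing, crosslinking with 0.1% formaldehyde, proximity ligation (BsaI/T4 ligase, 1 h, 37 °C) and PCR amplification of pools that had been incubated for 30 min at room temperature with 200 nmole of a random double-stranded 16-mer DNA library in Tris/NaCl/DTT/glycerol buffer. Each pool held DNA-barcoded human transcription factors, expressed in yeast as GST fusions and captured on glutathione beads, plus a tag-only sample. Binding signal is a hexamer's read frequency for a factor divided by its frequency in the tag-only sample.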
# ELK1 = biological target: T2, ELK1 (Homo sapiens, UniProt P19419 1-428); conditions: protein: recombinant; tags: N-terminal GST; dsDNA, one strand shown
# T2 sequence: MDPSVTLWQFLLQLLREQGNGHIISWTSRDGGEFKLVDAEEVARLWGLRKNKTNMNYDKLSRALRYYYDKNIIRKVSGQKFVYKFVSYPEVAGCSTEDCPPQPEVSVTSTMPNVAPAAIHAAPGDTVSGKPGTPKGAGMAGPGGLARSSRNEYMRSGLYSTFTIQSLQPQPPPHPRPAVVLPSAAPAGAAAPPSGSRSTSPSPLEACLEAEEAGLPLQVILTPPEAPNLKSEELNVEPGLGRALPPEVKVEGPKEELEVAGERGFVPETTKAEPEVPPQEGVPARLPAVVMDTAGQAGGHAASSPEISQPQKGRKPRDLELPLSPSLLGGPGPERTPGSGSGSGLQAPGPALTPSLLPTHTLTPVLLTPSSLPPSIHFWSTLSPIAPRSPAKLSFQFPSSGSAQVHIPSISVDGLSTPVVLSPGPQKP
# Outline: as §1
# GABPA = biological target: T3, GABPA (Homo sapiens, UniProt Q06546 1-454); conditions: protein: recombinant; tags: N-terminal GST; dsDNA, one strand shown
# T3 sequence: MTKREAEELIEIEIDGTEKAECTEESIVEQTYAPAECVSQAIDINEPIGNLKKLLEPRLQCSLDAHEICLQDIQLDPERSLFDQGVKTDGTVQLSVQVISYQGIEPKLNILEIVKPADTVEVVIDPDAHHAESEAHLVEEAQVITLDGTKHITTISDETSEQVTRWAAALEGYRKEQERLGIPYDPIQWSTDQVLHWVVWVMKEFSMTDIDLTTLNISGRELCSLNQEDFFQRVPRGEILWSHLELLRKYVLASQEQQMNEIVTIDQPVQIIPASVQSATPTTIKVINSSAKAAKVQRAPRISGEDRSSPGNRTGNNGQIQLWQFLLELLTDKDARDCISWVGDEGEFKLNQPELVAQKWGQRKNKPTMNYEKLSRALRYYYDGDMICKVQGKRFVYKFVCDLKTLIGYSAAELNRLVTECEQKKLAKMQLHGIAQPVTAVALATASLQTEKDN
# Outline: as §1
# ERG = biological target: T4, ERG (Homo sapiens, UniProt P11308 1-479); conditions: protein: recombinant; tags: N-terminal GST; dsDNA, one strand shown
# T4 sequence: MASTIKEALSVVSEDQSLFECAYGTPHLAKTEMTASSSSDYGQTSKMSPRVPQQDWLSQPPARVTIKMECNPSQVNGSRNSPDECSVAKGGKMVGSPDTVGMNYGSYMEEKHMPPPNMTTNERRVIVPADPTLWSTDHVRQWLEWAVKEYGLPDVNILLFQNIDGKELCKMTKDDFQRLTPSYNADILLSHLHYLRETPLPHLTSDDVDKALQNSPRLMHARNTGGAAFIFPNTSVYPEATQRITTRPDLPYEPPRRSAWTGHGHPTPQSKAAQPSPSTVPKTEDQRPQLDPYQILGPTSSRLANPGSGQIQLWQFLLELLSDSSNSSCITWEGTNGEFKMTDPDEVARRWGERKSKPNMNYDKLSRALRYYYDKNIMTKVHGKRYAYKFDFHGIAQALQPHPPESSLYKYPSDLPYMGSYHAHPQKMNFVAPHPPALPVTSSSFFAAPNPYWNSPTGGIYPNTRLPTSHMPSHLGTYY
# Outline: as §1
# ELF1 = ELF1 (Homo sapiens, UniProt P32519 1-619); conditions: protein: recombinant; tags: N-terminal GST; dsDNA, one strand shown
# Chain of ELF1 (P32519 whole entry): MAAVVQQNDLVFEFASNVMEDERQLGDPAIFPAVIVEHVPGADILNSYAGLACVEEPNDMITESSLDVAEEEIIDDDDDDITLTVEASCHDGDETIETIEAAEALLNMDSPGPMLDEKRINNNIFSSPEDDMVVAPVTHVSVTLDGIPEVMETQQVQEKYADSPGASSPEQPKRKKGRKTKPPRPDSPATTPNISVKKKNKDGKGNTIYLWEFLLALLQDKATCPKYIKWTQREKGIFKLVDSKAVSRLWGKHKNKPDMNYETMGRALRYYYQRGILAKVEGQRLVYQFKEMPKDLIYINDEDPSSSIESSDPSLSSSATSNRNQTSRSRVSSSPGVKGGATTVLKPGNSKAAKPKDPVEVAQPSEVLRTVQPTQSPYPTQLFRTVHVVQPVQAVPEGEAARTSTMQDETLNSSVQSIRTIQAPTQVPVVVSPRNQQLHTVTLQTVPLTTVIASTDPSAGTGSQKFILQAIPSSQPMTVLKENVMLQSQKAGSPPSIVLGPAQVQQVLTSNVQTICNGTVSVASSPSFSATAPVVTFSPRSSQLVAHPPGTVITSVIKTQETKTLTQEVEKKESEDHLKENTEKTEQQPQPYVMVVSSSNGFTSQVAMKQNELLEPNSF
# Outline: as §1
# EHF = biological target: T5, EHF (Homo sapiens, UniProt Q9NZC4 1-300); conditions: protein: recombinant; tags: N-terminal GST; dsDNA, one strand shown
# T5 sequence: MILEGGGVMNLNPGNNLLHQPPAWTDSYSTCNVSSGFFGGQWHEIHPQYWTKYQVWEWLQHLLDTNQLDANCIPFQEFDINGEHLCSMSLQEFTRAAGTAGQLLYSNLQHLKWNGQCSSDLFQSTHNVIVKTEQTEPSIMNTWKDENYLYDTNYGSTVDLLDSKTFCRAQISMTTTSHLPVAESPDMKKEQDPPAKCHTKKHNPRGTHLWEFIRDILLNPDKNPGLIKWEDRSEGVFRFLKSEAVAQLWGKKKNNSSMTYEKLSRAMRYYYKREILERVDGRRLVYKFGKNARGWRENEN
# Outline: as §1
# SPI1 = SPI1 (Homo sapiens, UniProt P17947 1-270); conditions: protein: recombinant; tags: N-terminal GST; dsDNA, one strand shown
# Outline: as §1
# SPIB = SPIB (Homo sapiens, UniProt Q01892 1-262); conditions: protein: recombinant; tags: N-terminal GST; dsDNA, one strand shown
# Chain of SPIB (Q01892 whole entry): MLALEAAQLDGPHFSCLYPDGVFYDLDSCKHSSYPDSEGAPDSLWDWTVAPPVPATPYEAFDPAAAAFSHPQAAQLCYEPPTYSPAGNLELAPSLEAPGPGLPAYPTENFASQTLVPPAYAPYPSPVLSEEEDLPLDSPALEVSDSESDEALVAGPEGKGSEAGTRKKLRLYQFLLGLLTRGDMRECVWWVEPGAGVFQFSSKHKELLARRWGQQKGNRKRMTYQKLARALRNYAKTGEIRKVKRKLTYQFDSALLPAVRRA
# Outline: as §1
# ELK3 = biological target: T6, ELK3 (Homo sapiens, UniProt P41970 1-407); conditions: protein: recombinant; tags: N-terminal GST; dsDNA, one strand shown
# T6 sequence: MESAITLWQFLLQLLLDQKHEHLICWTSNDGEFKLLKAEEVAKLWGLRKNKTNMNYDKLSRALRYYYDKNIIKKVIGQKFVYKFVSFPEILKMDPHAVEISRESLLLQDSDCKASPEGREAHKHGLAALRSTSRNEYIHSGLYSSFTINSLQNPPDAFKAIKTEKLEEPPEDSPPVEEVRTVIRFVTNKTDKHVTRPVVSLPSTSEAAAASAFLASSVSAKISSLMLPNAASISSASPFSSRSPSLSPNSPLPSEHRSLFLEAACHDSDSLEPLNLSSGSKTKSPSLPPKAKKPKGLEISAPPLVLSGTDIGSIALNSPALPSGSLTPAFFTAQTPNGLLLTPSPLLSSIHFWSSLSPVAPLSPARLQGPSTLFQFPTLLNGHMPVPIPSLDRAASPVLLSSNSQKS
# Outline: as §1
# FEV = biological target: T7, FEV (Homo sapiens, UniProt Q99581 1-238); conditions: protein: recombinant; tags: N-terminal GST; dsDNA, one strand shown
# T7 sequence: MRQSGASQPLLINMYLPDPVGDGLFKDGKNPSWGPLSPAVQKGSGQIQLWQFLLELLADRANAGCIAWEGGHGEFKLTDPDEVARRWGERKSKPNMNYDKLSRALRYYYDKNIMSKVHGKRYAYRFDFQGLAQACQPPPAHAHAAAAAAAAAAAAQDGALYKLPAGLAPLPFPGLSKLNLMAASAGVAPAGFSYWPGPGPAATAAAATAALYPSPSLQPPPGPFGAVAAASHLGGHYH
# Outline: as §1
# ETV5 = ETV5 (Homo sapiens, UniProt P41161 1-510); conditions: protein: recombinant; tags: N-terminal GST; dsDNA, one strand shown
# Chain of ETV5 (P41161 whole entry): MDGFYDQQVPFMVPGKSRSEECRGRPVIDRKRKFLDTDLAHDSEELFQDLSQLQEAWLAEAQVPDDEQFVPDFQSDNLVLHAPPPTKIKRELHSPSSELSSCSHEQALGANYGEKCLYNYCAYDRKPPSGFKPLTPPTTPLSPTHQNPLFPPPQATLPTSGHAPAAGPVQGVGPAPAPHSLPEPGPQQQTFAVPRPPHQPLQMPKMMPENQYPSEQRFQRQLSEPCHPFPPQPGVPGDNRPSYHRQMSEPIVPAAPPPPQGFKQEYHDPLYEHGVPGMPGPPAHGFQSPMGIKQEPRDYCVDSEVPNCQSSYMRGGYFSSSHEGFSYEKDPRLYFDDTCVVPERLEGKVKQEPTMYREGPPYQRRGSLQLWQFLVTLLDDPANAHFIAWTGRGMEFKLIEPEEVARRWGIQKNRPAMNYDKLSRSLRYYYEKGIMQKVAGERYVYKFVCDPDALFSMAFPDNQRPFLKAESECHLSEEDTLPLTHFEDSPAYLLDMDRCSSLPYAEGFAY
# Outline: as §1
# HSF1 = HSF1 (Homo sapiens, UniProt Q00613 1-529); conditions: protein: recombinant; tags: N-terminal GST; chain copies: 3; dsDNA, one strand shown
# Chain of HSF1 (Q00613 whole entry): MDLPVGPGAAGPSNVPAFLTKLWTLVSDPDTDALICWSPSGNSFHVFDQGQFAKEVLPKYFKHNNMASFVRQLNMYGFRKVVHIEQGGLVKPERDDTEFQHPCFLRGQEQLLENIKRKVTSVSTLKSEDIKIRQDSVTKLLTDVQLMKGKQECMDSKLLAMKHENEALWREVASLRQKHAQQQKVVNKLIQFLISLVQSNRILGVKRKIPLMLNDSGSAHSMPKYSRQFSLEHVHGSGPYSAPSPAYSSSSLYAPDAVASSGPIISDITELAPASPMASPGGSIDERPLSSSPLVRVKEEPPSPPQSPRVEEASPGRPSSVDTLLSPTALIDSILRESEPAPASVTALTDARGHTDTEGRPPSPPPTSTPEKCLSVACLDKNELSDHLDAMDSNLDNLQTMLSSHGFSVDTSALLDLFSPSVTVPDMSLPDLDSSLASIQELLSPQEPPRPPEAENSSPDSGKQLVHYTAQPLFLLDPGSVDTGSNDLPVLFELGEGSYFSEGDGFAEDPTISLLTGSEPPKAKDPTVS
# Outline: as §1
# SPIC = biological target: T8, SPIC (Homo sapiens, UniProt Q8N5J4 1-248); conditions: protein: recombinant; tags: N-terminal GST; dsDNA, one strand shown
# T8 sequence: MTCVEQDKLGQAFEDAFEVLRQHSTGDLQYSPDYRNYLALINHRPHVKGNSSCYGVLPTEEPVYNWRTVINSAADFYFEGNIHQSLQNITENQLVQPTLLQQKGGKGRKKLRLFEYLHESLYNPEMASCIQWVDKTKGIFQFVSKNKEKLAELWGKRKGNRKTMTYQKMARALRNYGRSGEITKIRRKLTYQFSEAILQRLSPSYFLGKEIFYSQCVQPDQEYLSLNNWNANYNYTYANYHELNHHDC
# Outline: as §1
# ELF4 = ELF4 (Homo sapiens, UniProt Q99607 1-663); conditions: protein: recombinant; tags: N-terminal GST; dsDNA, one strand shown
# Chain of ELF4 (Q99607 whole entry): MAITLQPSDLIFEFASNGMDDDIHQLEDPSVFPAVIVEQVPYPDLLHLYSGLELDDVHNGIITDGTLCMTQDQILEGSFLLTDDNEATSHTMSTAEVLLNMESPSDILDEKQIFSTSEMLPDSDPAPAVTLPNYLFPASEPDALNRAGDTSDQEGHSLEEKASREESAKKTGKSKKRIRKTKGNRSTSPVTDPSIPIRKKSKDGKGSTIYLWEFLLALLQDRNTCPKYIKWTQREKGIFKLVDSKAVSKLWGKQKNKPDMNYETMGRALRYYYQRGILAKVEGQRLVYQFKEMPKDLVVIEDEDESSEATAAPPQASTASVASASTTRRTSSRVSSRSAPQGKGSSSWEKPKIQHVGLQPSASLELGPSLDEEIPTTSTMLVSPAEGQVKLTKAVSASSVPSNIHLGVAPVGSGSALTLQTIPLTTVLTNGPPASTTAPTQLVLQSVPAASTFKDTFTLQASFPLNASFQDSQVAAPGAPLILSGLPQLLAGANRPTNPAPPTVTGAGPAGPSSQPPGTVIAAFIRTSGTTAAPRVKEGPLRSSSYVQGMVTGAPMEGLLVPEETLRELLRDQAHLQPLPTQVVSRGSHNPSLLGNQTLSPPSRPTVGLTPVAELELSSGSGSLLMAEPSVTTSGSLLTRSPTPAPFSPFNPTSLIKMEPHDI
# Outline: as §1
# ELK4 = biological target: T9, ELK4 (Homo sapiens, UniProt P28324-2 1-405); conditions: protein: recombinant; tags: N-terminal GST; dsDNA, one strand shown
# T9 sequence: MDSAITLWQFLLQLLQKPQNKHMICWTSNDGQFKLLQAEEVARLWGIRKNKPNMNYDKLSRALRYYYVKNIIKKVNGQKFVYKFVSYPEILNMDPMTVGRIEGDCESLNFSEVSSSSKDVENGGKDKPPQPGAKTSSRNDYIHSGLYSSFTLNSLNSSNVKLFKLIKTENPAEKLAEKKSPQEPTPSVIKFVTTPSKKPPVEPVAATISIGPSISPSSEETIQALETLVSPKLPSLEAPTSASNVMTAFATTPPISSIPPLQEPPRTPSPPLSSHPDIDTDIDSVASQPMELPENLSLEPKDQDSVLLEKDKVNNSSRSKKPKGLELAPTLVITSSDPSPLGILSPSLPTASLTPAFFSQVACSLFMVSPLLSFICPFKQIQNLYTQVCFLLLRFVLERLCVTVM
# Outline: as §1
# ETV2 = biological target: T10, ETV2 (Homo sapiens, UniProt O00321 1-342); conditions: protein: recombinant; tags: N-terminal GST; dsDNA, one strand shown
# T10 sequence: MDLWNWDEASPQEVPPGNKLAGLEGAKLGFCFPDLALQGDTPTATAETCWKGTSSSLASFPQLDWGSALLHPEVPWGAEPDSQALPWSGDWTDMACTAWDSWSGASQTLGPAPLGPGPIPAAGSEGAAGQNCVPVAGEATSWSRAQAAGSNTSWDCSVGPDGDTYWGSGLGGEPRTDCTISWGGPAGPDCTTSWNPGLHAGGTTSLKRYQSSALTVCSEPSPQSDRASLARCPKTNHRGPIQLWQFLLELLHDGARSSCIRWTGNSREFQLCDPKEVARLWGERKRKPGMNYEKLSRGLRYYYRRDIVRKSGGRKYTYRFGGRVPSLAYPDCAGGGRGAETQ
# Outline: as §1
# ELF3 = biological target: T11, ELF3 (Homo sapiens, UniProt P78545 1-371); conditions: protein: recombinant; tags: N-terminal GST; dsDNA, one strand shown
# T11 sequence: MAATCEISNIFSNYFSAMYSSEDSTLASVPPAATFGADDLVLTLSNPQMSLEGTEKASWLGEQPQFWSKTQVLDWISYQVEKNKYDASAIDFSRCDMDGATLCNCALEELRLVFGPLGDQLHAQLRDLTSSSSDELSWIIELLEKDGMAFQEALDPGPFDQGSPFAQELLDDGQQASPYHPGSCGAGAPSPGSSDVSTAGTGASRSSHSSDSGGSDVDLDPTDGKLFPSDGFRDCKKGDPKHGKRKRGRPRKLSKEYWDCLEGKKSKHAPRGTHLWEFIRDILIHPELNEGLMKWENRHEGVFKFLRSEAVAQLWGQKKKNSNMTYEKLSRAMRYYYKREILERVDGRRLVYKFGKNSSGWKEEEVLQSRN
# Outline: as §1
# CRX = CRX (Homo sapiens, UniProt O43186 1-299); conditions: protein: recombinant; tags: N-terminal GST; dsDNA, one strand shown
# Chain of CRX (O43186 whole entry): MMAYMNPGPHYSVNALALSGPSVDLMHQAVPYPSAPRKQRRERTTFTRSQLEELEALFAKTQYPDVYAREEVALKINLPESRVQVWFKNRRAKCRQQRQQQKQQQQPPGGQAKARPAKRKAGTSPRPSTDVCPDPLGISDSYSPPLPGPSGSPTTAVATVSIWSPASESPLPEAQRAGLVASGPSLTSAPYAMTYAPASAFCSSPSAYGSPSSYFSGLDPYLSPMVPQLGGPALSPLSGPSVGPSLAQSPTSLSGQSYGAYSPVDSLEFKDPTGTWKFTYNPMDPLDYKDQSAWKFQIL
# Outline: as §1
# ETV1 = ETV1 (Homo sapiens, UniProt P50549 1-477); conditions: protein: recombinant; tags: N-terminal GST; dsDNA, one strand shown
# Chain of ETV1 (P50549 whole entry): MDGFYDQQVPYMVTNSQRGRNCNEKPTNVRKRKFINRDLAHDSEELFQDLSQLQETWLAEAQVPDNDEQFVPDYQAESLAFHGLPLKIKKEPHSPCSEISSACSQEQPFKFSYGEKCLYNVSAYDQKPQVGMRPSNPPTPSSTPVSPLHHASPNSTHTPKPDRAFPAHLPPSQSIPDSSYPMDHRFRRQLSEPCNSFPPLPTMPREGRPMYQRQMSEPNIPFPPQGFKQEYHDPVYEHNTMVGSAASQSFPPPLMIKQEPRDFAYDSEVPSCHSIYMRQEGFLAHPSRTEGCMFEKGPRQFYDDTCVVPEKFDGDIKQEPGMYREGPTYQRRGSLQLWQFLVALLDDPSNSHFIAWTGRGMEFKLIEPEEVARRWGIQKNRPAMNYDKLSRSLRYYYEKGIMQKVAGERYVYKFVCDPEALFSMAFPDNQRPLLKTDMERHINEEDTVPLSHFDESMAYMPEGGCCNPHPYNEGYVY
# Outline: as §1
sequence,measurement,setting,value
TAACCC,binding signal,FLI1,"1.31 fold enrichment (6-mer frequency, TF over GST control)"
same,binding signal,ELK1,"1.4 fold enrichment (6-mer frequency, TF over GST control)"
same,binding signal,GABPA,"1.25 fold enrichment (6-mer frequency, TF over GST control)"
same,binding signal,ERG,"1.23 fold enrichment (6-mer frequency, TF over GST control)"
same,binding signal,ELF1,"1.28 fold enrichment (6-mer frequency, TF over GST control)"
same,binding signal,EHF,"1.25 fold enrichment (6-mer frequency, TF over GST control)"
same,binding signal,SPI1,"1.18 fold enrichment (6-mer frequency, TF over GST control)"
same,binding signal,SPIB,"1.21 fold enrichment (6-mer frequency, TF over GST control)"
same,binding signal,ELK3,"1.38 fold enrichment (6-mer frequency, TF over GST control)"
same,binding signal,FEV,"1.26 fold enrichment (6-mer frequency, TF over GST control)"
same,binding signal,ETV5,"1.31 fold enrichment (6-mer frequency, TF over GST control)"
same,binding signal,HSF1,"1.3 fold enrichment (6-mer frequency, TF over GST control)"
same,binding signal,SPIC,"1.35 fold enrichment (6-mer frequency, TF over GST control)"
same,binding signal,ELF4,"1.32 fold enrichment (6-mer frequency, TF over GST control)"
same,binding signal,ELK4,"1.2 fold enrichment (6-mer frequency, TF over GST control)"
same,binding signal,ETV2,"1.17 fold enrichment (6-mer frequency, TF over GST control)"
same,binding signal,ELF3,"1.29 fold enrichment (6-mer frequency, TF over GST control)"
same,binding signal,CRX,"1.77 fold enrichment (6-mer frequency, TF over GST control)"
same,binding signal,ETV1,"1.29 fold enrichment (6-mer frequency, TF over GST control)"
